Inconclusive results are not listed. Calls of active or inactive are those of the source. Calls follow the shape of the full dose curve.
Target: Peroxisome proliferator-activated receptor delta (Homo sapiens) (UniProt Q03181)
Test: qHTS assay to identify small molecule agonists of the peroxisome proliferator-activated receptor delta (PPARd) signaling pathway (AID 743212)
Conditions: HEK293H PPARd-UAS-bla, beta-lactamase FRET ratio, 17 h; series mostly up to 62.6 µM
Description: U.S. Tox21 Program National Center for Advancing Translational Sciences [NCATS] NIH Chemical Genomics Center [NCGC] U.S. Environmental Protection Agency [EPA] National Institutes of Environmental Health Sciences [NIEHS] National Toxicology Program [NTP] U.S. Food and Drug Administration [FDA] Tox21 Assay Overview: The peroxisome proliferator-activated receptors (PPARs) are lipid-activated transcription factors of the nuclear receptor superfamily with three distinct subtypes namely PPAR alpha, PPAR delta (PPARd) and PPAR gamma. All these subtypes heterodimerizes with Retinoid X receptor (RXR) and have different physiological functions. […] To identify the compounds that activate PPAR-delta signaling, GeneBLAzer PPAR delta UAS-bla HEK293H cell line (Invitrogen, Carlsbad, CA, USA) containing a beta-lactamase reporter gene under the control of an Upstream Activator Sequence (UAS) was used to screen the Tox21 compound library.
Tox21 Assay Protocol Summary: PPARd-bla cells were dispensed at 3000 cells/6uL/well in 1536-well black wall/clear bottom plates using a Multidrop Combi (Thermo Fisher Scientific, Waltham, MA) dispenser. After the assay plates were incubated at 37 C and 5% CO2 for 5 h, 23 nL of compounds dissolved in DMSO, positive controls or DMSO only was transferred to the assay plate by a Pintool station (Kalypsys, San Diego, CA). The assay plates were incubated at 37C for 17 h. After 1 uL of LiveBLAzerTM B/G FRET substrate was added using a Bioraptr Flying Reagent Dispenser (FRD) workstation (Beckman Coulter, Indianapolis, IN, USA), the plates were incubated at room temperature for 2 h, and fluorescence intensity was measured by an Envision plate reader (PerkinElmer, Shelton, CT).

Chain of Peroxisome proliferator-activated receptor delta (Homo sapiens) (Q03181 whole entry, looked up): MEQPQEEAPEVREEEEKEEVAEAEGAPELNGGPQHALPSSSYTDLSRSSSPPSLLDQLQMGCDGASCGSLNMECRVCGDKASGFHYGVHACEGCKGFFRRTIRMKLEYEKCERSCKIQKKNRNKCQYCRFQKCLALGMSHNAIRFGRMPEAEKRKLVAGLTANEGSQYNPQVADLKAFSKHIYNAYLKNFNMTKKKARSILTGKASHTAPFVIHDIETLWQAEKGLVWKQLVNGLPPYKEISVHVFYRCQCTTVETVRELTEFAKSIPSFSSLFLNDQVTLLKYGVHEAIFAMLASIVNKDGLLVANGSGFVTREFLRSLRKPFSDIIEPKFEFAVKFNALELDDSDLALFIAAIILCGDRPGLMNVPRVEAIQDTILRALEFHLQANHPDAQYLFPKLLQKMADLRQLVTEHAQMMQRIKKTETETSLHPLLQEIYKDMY

Structure (SMILES) | outcome
CCN(CCC#N)c1ccccc1 | inactive
CC(=O)Nc1ccc(C)cc1 | inactive
COc1ccc(N=Nc2cc(C)c(N=Nc3ccc(S(=O)(=O)O)cc3)cc2OC)cc1 | inactive
Nc1cc(S(=O)(=O)O)ccc1S(=O)(=O)O | inactive
NS(=O)(=O)c1cc2c(cc1Cl)NC(C(Cl)Cl)NS2(=O)=O (stereo not given) | inactive
COc1cc2c3cc1Oc1cc(ccc1O)C[C@@H]1c4c(cc(OC)c(O)c4Oc4ccc(cc4)C[C@@H]3N(C)CC2)CC[N+]1(C)C | inactive
NS(=O)(=O)c1ccccc1OC(F)(F)F | inactive
C[CH2][Ge]([Cl])([CH2]C)[CH2]C | inactive
COc1cc2c(Nc3ccc(Br)cc3F)ncnc2cc1OCC1CCN(C)CC1 | inactive
CCC(C)(CCC(C)C)C(=O)[O-].CCC(C)(CCC(C)C)C(=O)[O-].[Zn+2] (stereo not given) | inactive
c1ccccc1 | inactive
CC(C)(CO)[C@@H](O)C(=O)NCCCO | inactive
O=C1NC2NC(=O)NC2N1 (stereo not given) | inactive
CCOC(=O)CCc1ccccc1 | inactive
CC(C)C(=O)Nc1cccc(C(F)(F)F)c1 | inactive
CCCCCCCCCOCC1CO1 (stereo not given) | inactive
CC(C)COC(=O)CC(C(=O)OCC(C)C)S(=O)(=O)O (stereo not given) | inactive
CC(CC(=O)O)CC(C)(C)C (stereo not given) | inactive
CC(=O)OC[C@H]1O[C@@H](OC(C)=O)[C@H](OC(C)=O)[C@@H]1OC(C)=O | inactive
COc1cc(C=O)ccc1OC(=O)C(C)C | inactive

Structure (SMILES) | outcome
C[C@H]1O[C@H](O[C@H]2[C@H](O)[C@@H](O)[C@@H](O[C@H]3[C@H](O)[C@@H](O)[C@H](O)O[C@@H]3CO)O[C@@H]2CO)[C@H](O)[C@@H](O)[C@@H]1N[C@H]1C=C(CO)[C@@H](O)[C@H](O)[C@H]1O | inactive
O=[Si]=O | inactive
Cc1ccccc1C(=O)N1CC/C(=N\OS(=O)(=O)O)c2ccc(Cl)cc21 | inactive
O=C(Nc1cccc(C2=NCCN2)c1)Nc1cccc(C2=NCCN2)c1 | inactive
CC(=O)OCCCc1ccccc1 | inactive
CCCCCCCCOC(C)=O | inactive
NC(=O)NNC(N)=O | inactive
O=C(Oc1ccccc1C(=O)O)c1ccccc1O | inactive
CCCCCC1Nc2cc(C(F)(F)F)c(S(N)(=O)=O)cc2S(=O)(=O)N1 (stereo not given) | inactive
CCCCCCCCCCCCCCCC(=O)NCCO | inactive
CCC(O)C(C)(C)C (stereo not given) | inactive
CN(C)CCCNCCC#N | inactive
CN[C@@H]1[C@@H](O)[C@@H](O[C@@H]2[C@H](O)[C@H](O[C@H]3OC(CN)=CC[C@H]3N)[C@@H](N)C[C@H]2N)OCC1(C)O (stereo not given in full) | inactive
CC(C)c1ccccc1O | inactive
CC(=O)OCC(=O)[C@@]1(O)[C@H](OC(C)=O)C[C@H]2[C@@H]3CCC4=CC(=O)C=C[C@]4(C)[C@@]3(F)[C@@H](O)C[C@@]21C | inactive
COc1cccc2sc(N)nc12 | inactive
CCc1nccnc1C | inactive
F[Si-2](F)(F)(F)(F)F | inactive
CCC(C)(C)C1CCC(=O)CC1 | inactive
O=S(=O)(O)c1cc(O)ccc1O | inactive

— PubChem BioAssay (Tox21)
